Screens from PubChem.
Shown are actives, neighbours in structure and some others; about 3.5% of the full set was active somewhere.
Mtb UGM inh: blocks M. tuberculosis UGM enzyme; inhibition, % at 10 µM; hit rate 0.06% among 320,000; purified UGM, fluorescence polarization probe displacement; AID 504406; P9WIQ1; in the data active = inhibition above about 10%, passing the limit was not always enough; inconclusive = no clear call, values can overlap the other calls
GDH-TPI counter: inhibits GDH-TPI coupling enzymes, artifact for Mtb FBA screen. GDH-TPI coupled enzyme counterscreen, NADH absorbance. inhibition, % at 4.8 µM. hit rate 1.2% among 360,000. AID 588335; in the data active = inhibition above about 30%;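 also: 0% = DMSO wells and 100% = wells lacking the enzyme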
Rv3671c inh: inhibitors of M. tuberculosis serine protease Rv3671c | P9WHR9 | inhibition, % at 5.96 µM | hit rate 0.048% among 320,000; in the data active = inhibition above about 38%;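 also: extracellular domain of Rv3671c used as enzyme; 0% = enzyme with DMSO and 100% = no enzyme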
Target sequence (P9WHR9 whole entry, looked up, the tested form may be a part): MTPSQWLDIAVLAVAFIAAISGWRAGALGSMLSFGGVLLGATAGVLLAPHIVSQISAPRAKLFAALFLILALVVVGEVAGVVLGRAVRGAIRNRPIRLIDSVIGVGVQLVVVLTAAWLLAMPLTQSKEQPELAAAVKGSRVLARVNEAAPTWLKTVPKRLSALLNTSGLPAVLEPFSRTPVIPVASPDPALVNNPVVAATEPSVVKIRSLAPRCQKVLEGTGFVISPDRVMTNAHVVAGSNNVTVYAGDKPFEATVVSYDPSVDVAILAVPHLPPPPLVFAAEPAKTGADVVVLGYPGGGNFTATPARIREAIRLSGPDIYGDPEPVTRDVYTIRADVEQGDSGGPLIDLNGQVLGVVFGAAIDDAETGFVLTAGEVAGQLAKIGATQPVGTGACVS
Mtb hypoxia rep: Mtb hypoxia fluorescent reporter inhibition | M. tuberculosis hypoxia-regulated fluorescent reporter, fluorescence | fluorescence inhibition, % (no concentration beside the values) | hit rate 0.1% among 300,000 | AID 1159583; in the data active = fluorescence inhibition mostly above about 23%, no sharp cut-off; inactive = mostly below about 17%
FBA Mtb inh: inhibitors of M. tuberculosis fructose-bisphosphate aldolase; P9WQA3; purified M. tuberculosis FBA, fluorescence read-out; inhibition, % at 1 µM; hit rate 2.3% among 360,000; in the data active = inhibition above about 27%;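 also: 0% = vehicle and 100% = reference inhibitor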
FadD28 binding: M. tuberculosis FadD28 bisubstrate binding inhibition. inhibition, % at 12.5 µM. hit rate 0.22% among 360,000. FadD28 bisubstrate probe binding, fluorescence polarization; in the data active = inhibition above about 8.5%, passing the limit was not always enough; inconclusive = no clear call, values can overlap the other calls
The depositor's hits bear a star.

`CC=CC=CC(=O)Nc1cccc(C2=NOC3(C2)CC(C(N)=O)N(C(=O)COc2ccc(Cl)cc2)C3)c1` (stereo not given) gave Mtb hypoxia rep 6.
For CN1CC2C3C(=O)N(C)C(=O)C3[C@](C)(C1=O)N2C(=O)c1ccc(F)cc1 (stereo not given in full) the results were Mtb hypoxia rep 18.
`O=[N+]([O-])c1ccc(-c2cn3c(n2)SCC3)cc1` gave Mtb UGM inh -1, GDH-TPI counter 37*, Rv3671c inh -2, Mtb hypoxia rep 7, FBA Mtb inh 1 and FadD28 binding 0.
For O=C(/C=C/c1ccc2c(c1)OCO2)c1ccc(O)cc1O the results were GDH-TPI counter 40*, Mtb hypoxia rep -4, FBA Mtb inh -10 and FadD28 binding 0.
Cc1ccccc1C1NC(=O)c2ccccc2O1 (stereo not given) was read as Mtb UGM inh 0, GDH-TPI counter 14, Rv3671c inh -1, Mtb hypoxia rep -1, FBA Mtb inh 5 and FadD28 binding -2.
Screening CC(=O)Oc1ccc(-c2nc3ccccc3c(=O)o2)cc1 returned Mtb UGM inh 0, GDH-TPI counter -3, Rv3671c inh -3, Mtb hypoxia rep 19, FBA Mtb inh 0 and FadD28 binding -3.
For O=C(/C=C/c1ccc2c(c1)OCO2)Nc1nc(-c2ccccc2)cs1 the results were Mtb UGM inh -5, GDH-TPI counter 46*, Rv3671c inh -103, FBA Mtb inh 3 and FadD28 binding -2.
C#CCOCCOCCOCCNc1nc(N2CCN(C(=O)C(Cc3cc4ccccc4[nH]3)n3cc(C(N)C(C)CC)nn3)CC2)nc(N2CCN(C(=O)C(C(C)CC)n3cc(C(N)CO)nn3)CC2)n1 (stereo not given) was read as Mtb hypoxia rep 0.
For COc1ccccc1-c1cccc2nccn12 the results were GDH-TPI counter 6, FBA Mtb inh 128* and FadD28 binding -1.
COc1ccccc1NS(=O)(=O)c1ccc(NN=Cc2c(C)nn(-c3ccccc3)c2N2CCCC2)c([N+](=O)[O-])c1 was read as Mtb hypoxia rep 4.
Screening CC(C)C(=O)N1N=C(c2ccc(NS(C)(=O)=O)cc2)CC1c1cccs1 (stereo not given) returned Mtb UGM inh -1, GDH-TPI counter 29, Rv3671c inh 12, Mtb hypoxia rep 4, FBA Mtb inh active and FadD28 binding -2.
`CCOC(=O)COc1ccc2c(c1)C(=O)CC(C)(c1cccnc1)O2` (stereo not given) gave Mtb UGM inh 4, GDH-TPI counter -4, Rv3671c inh -1, Mtb hypoxia rep 5, FBA Mtb inh 59* and FadD28 binding -2.
For Nc1ccc(-c2nc3c(Cl)cc(N)cc3[nH]2)cc1 the results were Mtb UGM inh -2, GDH-TPI counter 45*, Rv3671c inh 4, Mtb hypoxia rep -4, FBA Mtb inh 197* and FadD28 binding 5.
For CC1Oc2ccccc2C=C1/C=N\NC(=O)c1cccnc1 (stereo not given) the results were Mtb UGM inh 0, GDH-TPI counter 48*, Rv3671c inh -4, FBA Mtb inh 6 and FadD28 binding -2.
`Cc1ccc(NC(=O)c2sc3nc(N4CCOCC4)c4c(c3c2N)CCCC4)cc1` gave GDH-TPI counter 12, FBA Mtb inh 7 and FadD28 binding -1.
Screening CCN1CC2C3C(=O)N(Cc4ccccc4)C(=O)C3[C@](C)(C1=O)N2C(=O)c1ccc(Br)cc1 (stereo not given in full) returned Mtb hypoxia rep 5.
Cn1c(SCC(=O)NN=Cc2ccc(O)c(O)c2)nc2ccccc21 was read as Mtb hypoxia rep 12.
For Cc1cccc(NC(=O)CSCC(=O)NCc2cccc(C(F)(F)F)c2)c1 the results were Mtb UGM inh 0, GDH-TPI counter -12, Rv3671c inh -5, Mtb hypoxia rep 8, FBA Mtb inh 0 and FadD28 binding -6.
`CC(=O)Nc1cccc(-c2cccc3nccn23)c1` gave GDH-TPI counter -3, FBA Mtb inh 159* and FadD28 binding -6.
For Cn1c(=O)c2[nH]c(C=Cc3ccc4c(c3)OCO4)nc2n(C)c1=O the results were GDH-TPI counter 31*, FBA Mtb inh 6 and FadD28 binding -2.
